The values below come from PubChem BioAssay AID588405 (Sanford-Burnham Center for Chemical Genomics, 2011).

In all, about 360,000 compounds went through this assay and about 6,200 (1.7%) were called active.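 How the source made its calls: active means inhibition of at least 50% at 20 µM; inactive means the rest.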 The list comes from a sample in which actives are over-represented; it also holds similar structures and randomly drawn compounds.

The experiment can be described thus: Peg3 promoter-driven luciferase inhibitors, primary screen, cell-based, HeLa, luciferase luminescence (AID 588405). As to conditions: HeLa PEG-Prom luciferase reporter, overnight, at 20 µM, stronger effect = higher value. On the technique in general: In a reporter assay the amount or activity of a reporter protein is the signal.
The term inhibition denotes the drop in the measured response relative to a control, in per cent. On to `COCc1cccc(-c2csc(C(O)c3ccc(F)cc3)n2)c1` (stereo not given), for which the inhibition is -120% (inactive).
Consider `O=C1c2ccccc2C2=Nc3ccccc3SC(c3ccccc3F)C12` (stereo not given), for which the inhibition was 50.8% (active).
For `CCn1c(/C=C/c2ccc([N+](=O)[O-])o2)nc2ccccc2c1=O`, the inhibition was 93.3% (active).
Take `COCCNc1nc(Nc2ccccc2Cl)c2sc(-c3ccccc3)cc2n1`: the inhibition is 5.82% (inactive).
With `COc1ccc2c(CN3CCN(S(=O)(=O)c4cccs4)CC3)cc(=O)oc2c1`, the inhibition is 0.03% (inactive).
Next, `CC(Sc1nnc(C2CC2)n1C1CC1)C(=O)Nc1ccc(C(N)=O)cc1` (stereo not given): 0.86% (inactive).
To `CCOc1ccc(Cl)cc1-c1cc(C(=O)NCc2cccs2)[nH]n1` belongs -9.07% (inactive).
To `CCCCNC(=O)C(C)N(CCN(C)C)C(=O)CCCCCN1C(=O)NC(c2ccc(Cl)cc2)C(C(=O)OCc2ccccc2)=C1C` (stereo not given) belongs 91.8% (active); to `CC(C)(C)N1C(=O)c2c(C(=O)OCc3ccccc3)[nH]c(-c3ccccc3)c2C1=O`, 24.2% (inactive); to `Cc1ccc(S(=O)(=O)CCC(=O)Nc2nnc(CC(C)C)s2)cc1`, 10.6% (inactive).
Consider `Cc1ccc(-c2ccc(=O)n(Cc3ccc(F)cc3Cl)n2)cc1`, for which the inhibition is 2.87% (inactive).
To `CCCNC(=O)C1(C)CCN(Cc2ccc(Cl)c(Cl)c2)C1` (stereo not given) belongs 1.28% (inactive); to `Cc1cccc(CN2CCN(C3CN(Cc4cn(Cc5ccccc5F)nn4)S(=O)(=O)C3)CC2)c1` (stereo not given), -6.63% (inactive); to `C=CC[C@@H](CC(=O)N[C@@H](CO)Cc1ccccc1)C(=O)N[C@H](COC(=O)[C@H](CC=C)CC(=O)OC(C)(C)C)Cc1ccccc1`, 59.8% (active).
To `O=C(/C=C/c1ccc(F)cc1)NC(=S)NNC(=O)c1cccnc1` belongs 8.82% (inactive).
Next, `CCOC(=O)C1CN(S(=O)(=O)c2ccc(OC)cc2)c2cc(Cl)ccc2O1` (stereo not given): 8.58% (inactive).
Regarding `Cc1cc(NC(=O)CSc2ncc(C(F)(F)F)cc2Cl)no1`, the inhibition was 5.97% (inactive).
Take `CCNC(=O)C1(C)CCCN1C(=O)c1ccc(N(C)C)cc1` (stereo not given): the inhibition was -3.48% (inactive).
For `CCOC(=O)C1=C(CN2CCc3ccccc32)NC(=O)NC1c1cc(C)ccc1C` (stereo not given), the inhibition was 34.6% (inactive).
As for `CCC(C)C(CO)NC(=O)/C=C/[C@H]1O[C@@H](n2cnc3c(NC(=O)c4ccccc4)ncnc32)[C@H](O)[C@@H]1O` (stereo not given in full), the inhibition is 10.6% (inactive).
Next, `O=c1cc(CN2CCCCCCC2)c2c(ccc3ccccc32)o1`: 9.42% (inactive); `Cc1cc(N/C=C\C(=O)c2ccc(Cl)c(Cl)c2)no1`: -233% (inactive).
Next, `CC(C)c1ccccc1OCC(O)CN(CC(O)COc1cccc2ccccc12)C(C)C` (stereo not given): 110% (active); `CC(=O)Nc1ccc(-c2ccnc3c2CC(C(=O)NC(C)C)O3)cc1` (stereo not given): -1.44% (inactive); `CCc1nc2c(OCc3ccc(C(F)(F)F)cc3)cccn2c1N(C)C(=O)CC(C)C`: 15.7% (inactive).
To `Cc1ccc(-c2cnc(C(O)c3cc(Cl)cc(Cl)c3)[nH]2)cc1` (stereo not given) belongs 37.2% (inactive).
Turning to `c1cc(-c2ccc3[nH]ccc3c2)n2ccnc2c1`, the inhibition was -57.5% (inactive).
To `OC(c1ccccc1)c1nc(/C=C/c2ccc(C(F)(F)F)cc2)cs1` (stereo not given) belongs 3.42% (inactive); to `CN(C)C(=O)CCc1ccc2c3c([nH]c2c1)[C@]1(CCC2CCCC2)[C@@H](C(=O)N2CCOCC2)C[C@H](CC(=O)NCc2ccco2)C(=O)N1CC3`, 0.84% (inactive); to `O=C(Nc1ncccc1O)c1ccc(C(=O)c2ccccc2)cc1`, -204% (inactive).
With `Cc1nn(CC(=O)NCCc2ccccc2)c(=O)c2cc3occc3n12`, the inhibition is -8.09% (inactive).
Next, `CC1=C(C(=O)N(C(C)C)C(C)C)CC(CC(=O)NCCCCc2ccccc2)C(=O)N1CCC1=CCCCC1` (stereo not given): 18.7% (inactive); `CN1CCN(CCCNC(=O)c2ccc(/C=C3\Oc4ccccc4N(Cc4ccc(Cl)cc4)C3=O)cc2)CC1`: 109% (active).
Turning to `COc1ccc(NC(=O)C(Br)C(C)C)cc1` (stereo not given), the inhibition was -6.38% (inactive).
To `CC(C)n1cnc2c(Nc3cccc(Cl)c3)nc(N(CCO)CCCO)nc21` belongs 96.1% (active).
Next, `CCN(CC)CCNC(=O)Cn1cnc2sc(C)c(S(=O)(=O)N3CCOCC3)c2c1=O`: -0.66% (inactive); `Cc1c(-c2ccccc2)nc(N)c(C#N)c1-c1cccs1`: 12.9% (inactive); `O=C1Nc2cc(C(=O)N3CCC(N4CCCCC4)CC3)ccc2S/C1=C\c1ccccc1`: 90.7% (active).
To `O=C(O)c1cc([N+](=O)[O-])c(Nc2cccc3ccccc23)c([N+](=O)[O-])c1` belongs 5.86% (inactive).
For `O=C(NCC12CC3CC(C1)CC(CNC(=O)N1CCCC1)(C3)C2)N1CCCC1`, the inhibition is 18.2% (inactive).
As to `CC(=O)Nc1cccc(-c2cc(NC(C)=O)c3ncc(-c4ccccc4)n3c2)c1`, the inhibition is 20.6% (inactive).
Turning to `COc1ccc(C(=O)n2nc(-c3ccc(Cl)cc3)nc2N)cc1OC`, the inhibition is 10.6% (inactive).
For the compound `Cc1cccc(N=Nc2c(O)[nH]c3ccc(F)cc23)c1`, the inhibition was -236% (inactive).
Next, `O=C(Nc1cnn(Cc2ccc(Cl)cc2)c1)C1CCCC1`: -29.5% (inactive); `Cc1ccc(C)c(NC(CC(=O)c2ccccc2)C(=O)OCC(=O)c2cccs2)c1` (stereo not given): -74.6% (inactive).
Turning to `c1c2c(cc3sc(N4CCCCC4)nc13)OCCO2`, the inhibition was 80.5% (active).
As to `O=C(c1cc(C2CCCCN2S(=O)(=O)c2ccccc2)on1)N1CCOCC1` (stereo not given), the inhibition was 1.6% (inactive).
To `Cc1ccc(F)c(S(=O)(=O)NC(=O)C2(C)CCN2C(=O)CCc2cccs2)c1` (stereo not given) belongs -1.22% (inactive); to `CCOC(=O)C1CCCN(C(=O)c2cccc3ccccc23)CC1` (stereo not given), 10.3% (inactive); to `CCOC(=O)c1ccc(NC(=O)CNC(=O)c2ccco2)cc1`, 102% (active).
Regarding `Fc1cccc(Cc2c(-c3ccc(Cl)cc3)nc3ccc(Cl)cn23)c1`, the inhibition is -75.2% (inactive).
As to `CC(C)Nc1nc(NCCOc2ccccc2Cl)c2sccc2n1`, the inhibition is 34.3% (inactive).
In the case of `Cc1ccc(CNC(=O)Nc2nnc([C@H]3C[C@H](O)[C@@H](CO)O3)s2)cc1`, the inhibition is -6.3% (inactive).
Regarding `CCCCc1ccc(S(=O)(=O)NC(=O)C2(C)CCN2C(=O)c2c(C)noc2C)cc1` (stereo not given), the inhibition is -14.9% (inactive).
As for `O=C1C=CC(=O)N1c1ccc(N2CCCCC2)cc1`, the inhibition was 108% (active).
Consider `COc1ccc(-c2ccc(C(=O)NC(C)C)c3occc23)c(C)c1`, for which the inhibition was -11.5% (inactive).
Next, `Nc1nc(CSc2nnnn2-c2ccccc2)nc(Nc2ccccc2)n1`: 6.46% (inactive).
For `COC(=O)c1cc(C(=O)N(Cc2ccccc2)c2ccccn2)cc([N+](=O)[O-])c1`, the inhibition is 5.92% (inactive).
`O=C1/C(=C\c2ccccc2Cl)SC(=S)N1CCC(=O)N1CCCc2ccccc21`: the inhibition was 105% (active).
Next, `COCCSc1nnc(NC(=O)c2cc(OC)c(OC)cc2[N+](=O)[O-])s1`: 7.25% (inactive); `CCOc1c(Nc2cccc(Cl)c2)c(=O)c1=O`: 19% (inactive).
With `COC(=O)[C@@H]1C[C@@]2(O)[C@H](O)[C@H](O)[C@H](O)C[C@H]2N1Cc1ccc(C(C)(C)C)cc1`, the inhibition is 2.16% (inactive).
Next, `CC(NC(=O)Nc1ccccc1)C(c1cccs1)N1CCN(c2ccccc2)CC1` (stereo not given): 66.2% (active).
To `CC1(C(=O)Nc2ccc3c(c2)OCCO3)CCN1C(=O)Cc1cc(F)ccc1F` (stereo not given) belongs 2.13% (inactive); to `CCc1ccc2c(c1)NC(=O)C2(C)Cc1ccc(OC(F)(F)F)cc1` (stereo not given), 32.7% (inactive).
To `CC(=O)Nc1ccc(C=CC(=O)c2ccc([N+](=O)[O-])cc2)cc1` belongs 4.26% (inactive); to `COC(=O)/C=C\C(=O)Nc1cccc([N+](=O)[O-])c1`, 106% (active); to `COc1ccccc1NC(=O)Nc1nc(CC(=O)Nc2ccccc2F)cs1`, 4.34% (inactive).
On to `COc1cc(SC)ccc1C(=O)NNC(=O)C1COc2ccccc2O1` (stereo not given), for which the inhibition is -36.6% (inactive).
Next, `COCCNC(=O)C1CCCN(Cc2ccccc2Cl)CC1` (stereo not given): 5.2% (inactive); `COc1ccccc1C(=O)COC(=O)COc1ccc(C#N)cc1`: 10.1% (inactive).
Next, `CC(=O)N(CN1C(=O)C2CC=CCC2C1=O)c1cccc(Cl)c1` (stereo not given): 12% (inactive).
Next, `O=C(/C=C/c1ccc(Cl)c([N+](=O)[O-])c1)c1cccnc1`: 105% (active); `CC(=O)c1cccc(-c2cnc3c(NC=O)cc(-c4ccc(N5CCN(C)CC5)cc4)cn23)c1`: -143% (inactive); `Cc1c(C(=O)NCC2CC2)sc(=O)n1Cc1cccc(F)c1`: -1.67% (inactive).
Regarding `CC(C)(C)OC(=O)N1CCN(C(=O)c2[nH]c(C(F)(F)F)nc2-c2ccccc2)CC1`, the inhibition was 5.18% (inactive).
Next, `Cc1ccccc1S(=O)(=O)N1[C@@H](c2cccc(Cl)c2)C(C(=O)OC(C)(C)C)=CC[C@H]1c1ccc(Cl)cc1`: 0.82% (inactive); `CC(C)c1cccc(C(C)C)c1Nc1cn[nH]c1`: 9.45% (inactive); `Nc1ncnc2c1ncn2[C@@H]1O[C@H](C(=O)NCC(F)(F)F)[C@@H](O)[C@H]1O`: 4.09% (inactive).
As to `COc1ccc(OC)c(C(O)c2ncc(-c3cccc(C(F)(F)F)c3)[nH]2)c1` (stereo not given), the inhibition is 1.51% (inactive).
To `O=C(Nc1ccc(Cl)c(C(F)(F)F)c1)C1Cc2c(-c3ccccc3Oc3ccccc3)ccnc2O1` (stereo not given) belongs 26.9% (inactive); to `CS(=O)(=O)N(CC(=O)N1CCCC1)Cc1ccccc1`, 3.29% (inactive); to `COC(=O)CCCCC1=CCC2C(=O)C=C(O)C2C1` (stereo not given), 0.22% (inactive).
Next, `Cn1c(NCc2cccnc2)nc2cc(-c3ccc(F)cc3)sc2c1=O`: -200% (inactive); `C=C1C2C[C@H](O)C(C)(C)[C@@]2(O)[C@H](O)C[C@]23C[C@@](C)(O)[C@H](CC[C@H]12)[C@H]3O` (stereo not given in full): 98.4% (active).
